In all, about 5,500 compounds went through this assay and about 2,000 (36%) were called active. About 18% were inconclusive and are not listed. Cut-off read from the data, not from the text of the source: active = normalized growth mostly below about 0.91 (no sharp cut-off); inconclusive = no clear call, values can overlap the other calls; inactive = mostly above about 0.92. The list shows a part of the results.
Test: chemical genetic growth profiling, strain panel (AID 1159580);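 note: tested at 20 µM; growth read once vehicle control cultures reached saturation at 30 °C; 1 = growth at the plate median or of vehicle wells; lower values mean less growth of the strain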
Details: growth OD

Measured: normalized growth

CCC(=O)O[C@H]1[C@H](O[C@@H]2[C@@H](C)[C@H](O[C@H]3C[C@@](C)(OC)[C@@H](O)[C@H](C)O3)[C@@H](C)C(=O)O[C@H](CC)[C@@](C)(O)[C@H](O)[C@@H](C)C(=O)[C@H](C)C[C@@]2(C)O)O[C@H](C)C[C@@H]1N(C)C
inactive: S. cerevisiae deletion strains, locus YJR066W, strain TOR1, stronger effect = lower value 0.852 | S. cerevisiae deletion strains, locus YKL009W, strain mrt4, stronger effect = lower value 0.932 | S. cerevisiae deletion strains, locus YKL068W, stronger effect = lower value 1.04 | S. cerevisiae deletion strains, locus YKL085W, strain MDH1 (second series), stronger effect = lower value 1 | S. cerevisiae deletion strains, locus YKL085W, strain MDH1, stronger effect = lower value 1 | S. cerevisiae deletion strains, locus YKL160W, strain elf1, stronger effect = lower value 0.924 | S. cerevisiae deletion strains, locus YKL190W, strain CNB1, stronger effect = lower value 1.01 | S. cerevisiae deletion strains, locus YKR026C, strain gcn3, stronger effect = lower value 1.03 | S. cerevisiae deletion strains, locus YKR091W, strain srl3, stronger effect = lower value 1.02 | S. cerevisiae deletion strains, locus YLL026W, stronger effect = lower value 0.942 | S. cerevisiae deletion strains, locus YLL041C, strain sdh2, stronger effect = lower value 1 | S. cerevisiae deletion strains, locus YLR039C, strain RIC1, stronger effect = lower value 0.865 | S. cerevisiae deletion strains, locus YLR058C, strain SHM2, stronger effect = lower value 0.968 | S. cerevisiae deletion strains, locus YLR102C, strain apc9, stronger effect = lower value 1.01 | S. cerevisiae deletion strains, locus YLR113W, strain HOG1, stronger effect = lower value 1.02 | S. cerevisiae deletion strains, locus YLR262C, strain YPT6 (second series), stronger effect = lower value 1.03 | S. cerevisiae deletion strains, locus YLR262C, strain YPT6, stronger effect = lower value 0.882 | S. cerevisiae deletion strains, locus YLR268W, strain sec22, stronger effect = lower value 0.988 | S. cerevisiae deletion strains, locus YLR330W, strain CHS5, stronger effect = lower value 0.937 | S. cerevisiae deletion strains, locus YLR342W, strain FKS1 (second series), stronger effect = lower value 1.05 | S. cerevisiae deletion strains, locus YLR342W, strain FKS1, stronger effect = lower value 1.05 | S. cerevisiae deletion strains, locus YLR370C, strain arc18, stronger effect = lower value 1 | S. cerevisiae deletion strains, locus YLR371W, strain rom2, stronger effect = lower value 0.935 | S. cerevisiae deletion strains, locus YLR384C, strain iki3, stronger effect = lower value 1.02 | S. cerevisiae deletion strains, locus YML016C, strain PPZ1, stronger effect = lower value 1 | S. cerevisiae deletion strains, locus YML032C, strain rad52, stronger effect = lower value 0.946 | S. cerevisiae deletion strains, locus YML124C, strain tub3, stronger effect = lower value 1.02 | S. cerevisiae deletion strains, locus YMR058W, strain fet3, stronger effect = lower value 0.961 | S. cerevisiae deletion strains, locus YMR078C, strain ctf18, stronger effect = lower value 0.988 | S. cerevisiae deletion strains, locus YMR129W, stronger effect = lower value 1 | S. cerevisiae deletion strains, locus YMR223W, strain ubp8, stronger effect = lower value 0.982 | S. cerevisiae deletion strains, locus YMR231W, strain pep5, stronger effect = lower value 0.984 | S. cerevisiae deletion strains, locus YMR263W, strain SAP30, stronger effect = lower value 0.943 | S. cerevisiae deletion strains, locus YNL067W, strain RPL9B, stronger effect = lower value 0.948 | S. cerevisiae deletion strains, locus YNL128W, strain TEP1, stronger effect = lower value 0.985 | S. cerevisiae deletion strains, locus YNL183C, strain NPR1, stronger effect = lower value 0.857 | S. cerevisiae deletion strains, locus YNL209W, strain ssb2, stronger effect = lower value 0.992 | S. cerevisiae deletion strains, locus YNL250W, strain rad50, stronger effect = lower value 1.03 | S. cerevisiae deletion strains, locus YNL271C, strain bni1, stronger effect = lower value 1.01 | S. cerevisiae deletion strains, locus YNL298W, strain CLA4, stronger effect = lower value 0.952 | S. cerevisiae deletion strains, locus YNL322C, strain KRE1 (second series), stronger effect = lower value 0.943 | S. cerevisiae deletion strains, locus YNR049C, strain mso1, stronger effect = lower value 1.01 | S. cerevisiae deletion strains, locus YNR052C, strain pop2, stronger effect = lower value 1 | S. cerevisiae deletion strains, locus YOL006C, strain TOP1, stronger effect = lower value 0.689 | S. cerevisiae deletion strains, locus YOL012C, strain htz1 0.653 | S. cerevisiae deletion strains, locus YOL147C, strain pex11, stronger effect = lower value 0.977 | S. cerevisiae deletion strains, locus YOR061W, strain CKA2, stronger effect = lower value 1.01 | S. cerevisiae deletion strains, locus YOR069W, strain VPS5, stronger effect = lower value 1 | S. cerevisiae deletion strains, locus YOR070C, strain gyp1, stronger effect = lower value 0.93 | S. cerevisiae deletion strains, locus YOR080W, strain dia2, stronger effect = lower value 0.977 | S. cerevisiae deletion strains, locus YOR136W, strain idh2, stronger effect = lower value 0.978 | S. cerevisiae deletion strains, locus YOR144C, strain elg1, stronger effect = lower value 1.01 | S. cerevisiae deletion strains, locus YOR184W, strain ser1, stronger effect = lower value 0.936 | S. cerevisiae deletion strains, locus YOR231W, strain MKK1, stronger effect = lower value 0.879 | S. cerevisiae deletion strains, locus YOR265W, strain rbl2, stronger effect = lower value 0.982 | S. cerevisiae deletion strains, locus YOR316C, strain cot1, stronger effect = lower value 1.01 | S. cerevisiae deletion strains, locus YPL051W, strain arl3, stronger effect = lower value 0.921 | S. cerevisiae deletion strains, locus YPL055C, strain LGE1, stronger effect = lower value 0.894 | S. cerevisiae deletion strains, locus YPL106C, strain sse1, stronger effect = lower value 1.06 | S. cerevisiae deletion strains, locus YPL256C, strain CLN2, stronger effect = lower value 0.953 | S. cerevisiae deletion strains, locus YPR119W, strain clb2, stronger effect = lower value 1.02 | S. cerevisiae deletion strains, locus YPR141C, strain kar3, stronger effect = lower value 1.06 | S. cerevisiae deletion strains, locus YPR167C, strain met16, stronger effect = lower value 0.994 | S. cerevisiae deletion strains, strain wtn01, stronger effect = lower value 0.968 | S. cerevisiae strains, strain wild type, stronger effect = lower value 0.974
active: S. cerevisiae deletion strains, locus YKR001C, strain vps1, stronger effect = lower value 0.648 | S. cerevisiae deletion strains, locus YLL001W, strain dnm1, stronger effect = lower value 0.87 | S. cerevisiae deletion strains, locus YLR027C, strain aat2, stronger effect = lower value 0.893 | S. cerevisiae deletion strains, locus YLR221C, strain rsa3, stronger effect = lower value 0.796 | S. cerevisiae deletion strains, locus YLR258W, strain gsy2, stronger effect = lower value 0.902 | S. cerevisiae deletion strains, locus YLR320W, strain mms22, stronger effect = lower value 0.596 | S. cerevisiae deletion strains, locus YLR357W, strain rsc2, stronger effect = lower value 0.759 | S. cerevisiae deletion strains, locus YLR418C, strain cdc73, stronger effect = lower value 0.615 | S. cerevisiae deletion strains, locus YML120C, strain ndi1, stronger effect = lower value 0.905 | S. cerevisiae deletion strains, locus YMR125W, strain sto1, stronger effect = lower value 0.765 | S. cerevisiae deletion strains, locus YMR205C, strain PFK2, stronger effect = lower value 0.8 | S. cerevisiae deletion strains, locus YMR307W, strain GAS1, stronger effect = lower value 0.463 | S. cerevisiae deletion strains, locus YNL071W, strain lat1, stronger effect = lower value 0.309 | S. cerevisiae deletion strains, locus YNL233W, strain BNI4, stronger effect = lower value 0.853 | S. cerevisiae deletion strains, locus YNL248C, strain rpa49, stronger effect = lower value 0.776 | S. cerevisiae deletion strains, locus YNL307C, strain MCK1, stronger effect = lower value 0.4 | S. cerevisiae deletion strains, locus YOR001W, strain rrp6, stronger effect = lower value 0.861 | S. cerevisiae deletion strains, locus YOR083W, strain WHI5, stronger effect = lower value 0.829 | S. cerevisiae deletion strains, locus YOR106W, strain vam3, stronger effect = lower value 0.75 | S. cerevisiae deletion strains, locus YOR270C, strain vph1, stronger effect = lower value 0.3 | S. cerevisiae deletion strains, locus YOR290C, strain snf2, stronger effect = lower value 0.786 | S. cerevisiae deletion strains, locus YPL078C, strain atp4, stronger effect = lower value 0.635 | S. cerevisiae deletion strains, locus YPL240C, strain hsp82, stronger effect = lower value 0.904 | S. cerevisiae deletion strains, locus YPR163C, strain tif3, stronger effect = lower value 0.829

From PubChem BioAssay AID1159580 (chemical genetic matrix, 2015)
